# From PubChem BioAssay
# Values without a mark were called inactive. The list shows a part of the results. Calls of active or inactive are those of the source.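 How the source made its calls, unless noted: active means mean inhibition above 46.5%, the solvent-only control mean plus 3 SD; inactive means the rest.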
# How the values were obtained:
# [1] = tested on: transactivating tegument protein VP16 (Human herpesvirus 1); assay: compounds suppressing VP16-driven luciferase signal – cell-based, luminescence, single concentration, counter-screen for SRC2 inhibitor project (AID 652007; in the data active means inhibition above about 36%); conditions: cell-based VP16 transactivation luciferase reporter, at 8.9 µM, stronger effect = higher value
# [2] = target: Nuclear receptor coactivator 2 (Homo sapiens) (UniProt Q15596); assay: inhibition of GAL4-SRC2 driven luciferase expression – cell-based, luminescence, HEK293, triplicate, confirmation (AID 652008); conditions: HEK293 GAL4-SRC2 luciferase reporter, at 8.9 µM, stronger effect = higher value;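 further: 0% = DMSO-treated cells and 100% = Gossypol at 36 µM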
# [3] = BSA probe fluorescence interference – biochemical, TAMRA-labeled BSA, counter-screen for TCR-CD3 interaction inhibitor project (AID 652035; in the data active means inhibition above about 23%;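 further: 0% = buffer low control and 100% = reference high control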); conditions: TAMRA-labeled BSA probe fluorescence counterscreen; at 9.4 µM; stronger effect = higher value
# [4] = tested on: T-cell receptor (TCR)-CD3 interaction, human; assay: blockers of TCR binding to CD3 – biochemical, fluorescence, TAMRA-labeled TCR probe, confirmation (AID 652036; in the data active means inhibition above about 19%); conditions: TAMRA-labeled TCR probe fluorescence binding assay; at 9.4 µM; stronger effect = higher value
# [5] = VP16-driven transactivation reporter suppression – cell-based, luminescence, HEK293, counter-screen for COUP-TFII antagonist project (AID 687007; in the data active means inhibition above about 13%); conditions: HEK293 Gal4-VP16 luciferase reporter, at 8.5 µM, stronger effect = higher value
# [6] = target: COUP transcription factor 2 (Homo sapiens) (UniProt P24468); assay: retest of COUP-TFII reporter suppressors – cell-based, luciferase reporter, HEK293, triplicate, confirmation (AID 687008;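 active means mean inhibition over three repeats above a set limit taken from the earlier primary screen, cut at about 38% in these data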;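 further: 100% = cells given the luciferase reporter alone without the COUP-TF2 vector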); conditions: HEK293 NGFI-A luciferase reporter, luminescence; at 8.5 µM; stronger effect = higher value
# [7] = target: Galanin receptor type 2 (Homo sapiens) (UniProt O43603); assay: blockers of human galanin receptor 2 – cell-based, confirmation (AID 866; in the data active means inhibition above about 27%;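 further: cells stimulated with galanin at about its EC80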); conditions: GALR2-expressing cells, antagonist mode, at 4 µM, stronger effect = higher value
# [8] = nonspecific BLA reporter inhibition – CHO NFAT-bla cells, FRET readout, counter-screen for GALR2 antagonist project, confirmation (AID 867;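 active means inhibition above the mean inhibition across tested compounds plus 3 SD, cut at about 27% in these data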;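 further: 0% = 500 nM thapsigargin stimulated wells and 100% = unstimulated BSA only wells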); conditions: beta-lactamase FRET, thapsigargin-stimulated, at 4.2 µM, stronger effect = higher value
# Sequence of Nuclear receptor coactivator 2 (Homo sapiens) (Q15596 whole entry, looked up, the tested form may be a part): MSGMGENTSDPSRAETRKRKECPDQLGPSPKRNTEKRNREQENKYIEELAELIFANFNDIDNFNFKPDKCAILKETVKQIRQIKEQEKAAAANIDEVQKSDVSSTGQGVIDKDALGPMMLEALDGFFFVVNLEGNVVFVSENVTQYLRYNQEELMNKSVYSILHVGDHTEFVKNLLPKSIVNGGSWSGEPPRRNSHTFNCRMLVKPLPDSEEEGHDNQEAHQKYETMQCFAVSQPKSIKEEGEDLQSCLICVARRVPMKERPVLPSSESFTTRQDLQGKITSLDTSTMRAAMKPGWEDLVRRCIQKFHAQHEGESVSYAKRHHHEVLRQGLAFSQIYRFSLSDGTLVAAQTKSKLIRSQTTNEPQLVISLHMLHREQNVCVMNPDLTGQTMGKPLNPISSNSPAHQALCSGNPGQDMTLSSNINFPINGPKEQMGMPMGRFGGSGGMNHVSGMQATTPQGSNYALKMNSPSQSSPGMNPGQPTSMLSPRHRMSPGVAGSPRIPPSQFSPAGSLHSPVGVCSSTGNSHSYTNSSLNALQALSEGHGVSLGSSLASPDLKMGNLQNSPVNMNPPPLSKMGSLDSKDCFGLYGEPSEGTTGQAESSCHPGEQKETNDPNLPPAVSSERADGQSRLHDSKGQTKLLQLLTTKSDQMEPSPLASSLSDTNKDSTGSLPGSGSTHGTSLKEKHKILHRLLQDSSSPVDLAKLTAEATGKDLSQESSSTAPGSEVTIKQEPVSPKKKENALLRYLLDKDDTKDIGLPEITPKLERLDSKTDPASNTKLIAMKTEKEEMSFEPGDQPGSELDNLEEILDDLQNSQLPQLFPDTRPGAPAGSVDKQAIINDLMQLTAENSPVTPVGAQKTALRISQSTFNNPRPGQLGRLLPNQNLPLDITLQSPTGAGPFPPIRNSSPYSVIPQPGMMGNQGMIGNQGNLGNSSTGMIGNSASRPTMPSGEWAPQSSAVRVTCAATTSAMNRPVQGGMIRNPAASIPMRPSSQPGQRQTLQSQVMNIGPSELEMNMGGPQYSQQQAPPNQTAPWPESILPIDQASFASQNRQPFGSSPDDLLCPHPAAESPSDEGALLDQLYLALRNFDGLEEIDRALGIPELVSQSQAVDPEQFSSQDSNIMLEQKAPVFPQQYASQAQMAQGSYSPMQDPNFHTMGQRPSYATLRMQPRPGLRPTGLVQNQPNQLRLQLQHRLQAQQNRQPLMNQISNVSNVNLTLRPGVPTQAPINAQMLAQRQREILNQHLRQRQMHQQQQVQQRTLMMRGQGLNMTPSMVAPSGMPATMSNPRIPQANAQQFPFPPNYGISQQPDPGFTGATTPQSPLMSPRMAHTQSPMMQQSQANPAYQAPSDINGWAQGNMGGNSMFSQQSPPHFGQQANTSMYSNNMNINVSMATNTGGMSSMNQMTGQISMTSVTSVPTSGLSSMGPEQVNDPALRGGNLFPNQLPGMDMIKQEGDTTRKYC
# Sequence of COUP transcription factor 2 (Homo sapiens) (P24468 whole entry, looked up): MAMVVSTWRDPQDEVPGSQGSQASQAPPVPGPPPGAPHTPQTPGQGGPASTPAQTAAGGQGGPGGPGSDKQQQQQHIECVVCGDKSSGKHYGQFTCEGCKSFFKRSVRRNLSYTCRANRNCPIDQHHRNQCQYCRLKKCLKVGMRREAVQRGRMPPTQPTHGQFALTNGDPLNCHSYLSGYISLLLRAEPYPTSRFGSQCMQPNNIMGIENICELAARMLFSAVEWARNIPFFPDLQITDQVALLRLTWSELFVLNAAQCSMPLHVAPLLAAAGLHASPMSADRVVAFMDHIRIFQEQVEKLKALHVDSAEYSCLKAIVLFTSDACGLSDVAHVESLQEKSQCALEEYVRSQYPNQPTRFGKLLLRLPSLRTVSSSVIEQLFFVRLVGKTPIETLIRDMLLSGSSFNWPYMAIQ
# Sequence of Galanin receptor type 2 (Homo sapiens) (O43603 whole entry, looked up): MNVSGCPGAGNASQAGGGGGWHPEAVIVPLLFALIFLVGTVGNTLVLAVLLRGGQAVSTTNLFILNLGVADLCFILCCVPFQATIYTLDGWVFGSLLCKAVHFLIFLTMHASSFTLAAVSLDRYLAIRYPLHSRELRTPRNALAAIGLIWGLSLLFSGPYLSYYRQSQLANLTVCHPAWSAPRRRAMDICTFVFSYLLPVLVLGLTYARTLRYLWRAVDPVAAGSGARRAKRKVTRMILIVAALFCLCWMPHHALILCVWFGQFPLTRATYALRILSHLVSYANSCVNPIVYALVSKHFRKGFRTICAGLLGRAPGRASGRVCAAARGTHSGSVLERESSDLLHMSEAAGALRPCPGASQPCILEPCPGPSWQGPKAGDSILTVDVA
smiles,measurement,setting,value
Cc1cc(C(=O)COc2cccnc2[N+](=O)[O-])c(C)n1-c1ccccc1F,inhibition,[1],-54.6%
same,inhibition,[2],62.7% (active)
CC(C)[C@H](CO)Nc1nc(NCc2ccc(S(N)(=O)=O)cc2)c2ncn(C(C)C)c2n1,inhibition,[1],14.3%
same,inhibition,[2],37.8%
COc1ccccc1N(CC(=O)N/N=C(\C)c1ccccc1O)S(=O)(=O)c1ccc(C)cc1,inhibition,[1],12.9%
same,inhibition,[2],25.4%
same,inhibition,[3],-17.6%
same,inhibition,[4],14.3%
CCOC(=O)CSc1[nH]c2cc(OC)ccc2c1[N+](=O)[O-],inhibition,[1],-31.1%
same,inhibition,[2],3.3%
CN1CCC(=NNc2ncnc3sc4c(c23)CCCC4)CC1,inhibition,[1],-9.72%
same,inhibition,[2],-19.6%
O=C(NC1=NCCS1)C1COc2ccccc2O1 (stereo not drawn),inhibition,[1],29.5%
same,inhibition,[2],47.7% (active)
NNC(=O)c1[nH]c2ccc(Br)cc2c1-c1ccccc1,inhibition,[1],-11.1%
same,inhibition,[2],-1.32%
CCc1ccc(-c2nc(CSCC(=O)NC3CC3)c(C)o2)cc1,inhibition,[1],47.6% (active)
same,inhibition,[2],35.1%
Cc1ccc(C(=O)/C=C/Nc2ccccn2)cc1,inhibition,[1],31.1%
same,inhibition,[2],77% (active)
CCN(CC(=O)Nc1cc(Cl)ccc1C)C(=O)C1CCN(c2ncnc3sc(C)c(C)c23)CC1,inhibition,[1],8.26%
same,inhibition,[2],20.7%
CC(=O)c1c(C)[nH]c(C(=O)Nc2ccc(N3CCCCCC3)cc2)c1C,inhibition,[1],-41.5%
same,inhibition,[2],19.9%
O=C(CCl)N(c1ccccc1)c1ccccc1,inhibition,[1],9.78%
same,inhibition,[2],44.2%
O=C(CSCc1ccc(C(=O)O)cc1)Nc1ccccc1,inhibition,[1],-18.8%
same,inhibition,[2],-31.5%
COc1ccc(C#Cc2ccc3c(c2)[C@H]2[C@H](CCN2S(=O)(=O)c2ccccc2F)[C@H](CO)N3C)cc1,inhibition,[1],-5.48%
same,inhibition,[2],8.22%
COc1ccc(/C(=N\O)c2nccc3cc(OC)c(OC)cc23)cc1OC,inhibition,[3],-7.63%
same,inhibition,[4],15.5%
Cc1cc2nc3c(=O)[nH]c(=O)nc-3n(C[C@H](O)[C@H](O)[C@H](O)CO)c2cc1C,inhibition,[3],50.4% (active)
same,inhibition,[4],33.3% (active)
O=C(c1c(F)cccc1F)N1CCN(S(=O)(=O)c2ccc3c(c2)OCCO3)CC1,inhibition,[1],-6.59%
same,inhibition,[2],23.6%
same,inhibition,[5],-10.6%
same,inhibition,[6],23.4%
CN(C)S(=O)(=O)c1cccc(NC(=O)COC(=O)C2(c3ccccc3F)CCCC2)c1,inhibition,[7],17.7%
same,inhibition,[8],15.1%
same,inhibition,[1],-4.31%
same,inhibition,[2],0.58%
CNC(=S)NNC(=O)c1cccn(Cc2ccccc2)c1=O,inhibition,[3],4.48%
same,inhibition,[4],46.7% (active)
O=C(N/N=C/c1cc([N+](=O)[O-])ccc1O)/C(=C\c1cccs1)NC(=O)c1ccccc1,inhibition,[3],-11.3%
same,inhibition,[4],35% (active)
CCN(C(=O)Nc1cccc2ccccc12)c1ccccc1,inhibition,[3],2.01%
same,inhibition,[4],3.23%
CCOc1ccc(-n2c(O)c(/C=N/Nc3nnc(C)c(=O)[nH]3)c3ccccc3c2=O)cc1,inhibition,[3],-21.4%
same,inhibition,[4],26% (active)
COc1ccc(-c2c(-c3cc(OC)cc(OC)c3)n(C)c3ccc(-c4ccn[nH]4)cc23)cc1,inhibition,[3],1.44%
same,inhibition,[4],-1.35%
Cc1ccc(-c2nc(CSCC(=O)NC3CCN(Cc4ccccc4)CC3)c(C)o2)cc1,inhibition,[1],11%
same,inhibition,[2],33.9%
same,inhibition,[5],0.41%
same,inhibition,[6],22.5%
COCCCNC(=S)NNC(=O)C(O)(c1ccccc1)c1ccccc1,inhibition,[3],-0.41%
same,inhibition,[4],16.3%
COc1ccc(Br)cc1C(=O)NC(=S)Nc1cc(-c2nc3ccccc3[nH]2)ccc1C,inhibition,[3],17.9%
same,inhibition,[4],34.4% (active)
COc1ccc(C(=O)NNc2cc(C)nc(NNC(=O)c3ccc(OC)cc3)n2)cc1,inhibition,[3],-5.67%
same,inhibition,[4],5.09%
Cc1ccc2nc(-c3ccc(Br)cc3)cn2c1,inhibition,[1],9.32%
same,inhibition,[2],78.4% (active)
same,inhibition,[5],-12.3%
same,inhibition,[6],19.1%
COc1ccc(OC)c(NC(=O)c2cc(-c3cc(F)ccc3OCC3CCCO3)n[nH]2)c1 (stereo not drawn),inhibition,[1],1.64%
same,inhibition,[2],-1.6%
same,inhibition,[5],3.7%
same,inhibition,[6],-6.7%
C[C@H]1CCC/C=C/C(=O)c2c(O)cc(O)cc2CC(=O)O1,inhibition,[1],41.5% (active)
same,inhibition,[2],55.5% (active)
same,inhibition,[5],49.3% (active)
same,inhibition,[6],-1.02%
Cc1ccc(C(=O)NCC(=O)O)cc1S(=O)(=O)N1CCCCC1,inhibition,[3],2.01%
same,inhibition,[4],5.08%
O=c1c2ccccc2c(-c2ccccc2)nn1-c1ccccn1,inhibition,[3],-1.19%
same,inhibition,[4],-0.97%
